Results as given in PubChem BioAssay (NCATS).
Records with an inconclusive call do not appear. Entries that show only a call come without a potency. Values without a mark were called inactive. Calls of active or inactive are those of the source. The call rests on the fitted dose curve; in most records, active means well fitted curve in the direction sought with a large enough effect; inconclusive means small, poorly fitted or top-dose-only effect, or another doubt; inactive means no such curve, though single readings can be large; an effect the other way counts as inactive or inconclusive. Where a SMILES comes first, the peptide text is derived from it.

Tests used:
[1] = Primary qHTS for inhibitors of nuclear receptor binding SET domain protein 2 (NSD2) in an isogenic RCH-ACV NSD2 p.E1099K mutant (9B) (AID 1645876)
[2] = Primary qHTS for inhibitors of nuclear receptor binding SET domain protein 2 (NSD2) in an RCH-ACV wild type WT cells (2C) (AID 1645877)
Further: nearly all actives have a fitted effect of over 70% in size.
Potency means the concentration at half of the fitted maximal effect.

SMILES | Potency [1] | Potency [2] | activity change, negative = viability loss [1] | activity change, negative = cell killing [2]
CC(=O)OCC1=C[C@H](O)[C@@H]2C(C(=O)O)=CO[C@@H](O[C@@H]3O[C@H](CO)[C@@H](O)[C@H](O)[C@H]3O)[C@H]12 | inactive | inactive | – | –
CN1C(=O)c2ccccc2NC(=O)[C@]12O[C@@H]2c1cccc(O)c1 | inactive | inactive | – | –
CC[C@H]1OC(=O)[C@H](C)[C@@H](O[C@H]2C[C@@](C)(OC)[C@@H](O)[C@H](C)O2)[C@H](C)[C@@H](O[C@@H]2O[C@H](C)C[C@H](N(C)C)[C@H]2O)[C@@](C)(O)C[C@@H](C)[C@@H]2N[C@@H](COCCOC)OC([C@H]2C)[C@]1(C)O | inactive | inactive | – | –
COc1cc(C(=O)OC[C@H]2O[C@H](O[C@@]3(CO)O[C@@H](CO)[C@H](O)[C@H]3O)[C@H](O)[C@@H](O)[C@@H]2O)ccc1O | inactive | inactive | – | –
CC(=O)N[C@H]1[C@H](O[C@H]2CC[C@@]3(C)C(CC[C@]4(C)C3CC=C3C5CC(C)(C)CC[C@]5(C(=O)O)[C@H](O[C@@H]5O[C@H](CO)[C@@H](O)[C@H](O)[C@H]5O)C[C@]34C)C2(C)C)O[C@H](CO[C@@H]2OC[C@H](O)[C@H](O)[C@H]2O[C@@H]2OC[C@@H](O)[C@H](O)[C@H]2O)[C@@H](O)[C@@H]1O (stereo partly drawn) | – | – | -9.03% [at 9.23 µM] | -14.8% [at 9.23 µM]
COc1ccccc1CC(C(=O)O)N(C)C(=O)c1ccccc1 (stereo not drawn) | inactive | inactive | – | –
CC(=O)O[C@@H]1[C@@H](OC(=O)/C=C/c2ccccc2)[C@H](C)O[C@@H](O[C@H]2[C@@H]3C=CO[C@@H](O[C@@H]4O[C@H](CO)[C@@H](O)[C@H](O)[C@H]4O)[C@@H]3[C@@]3(CO)O[C@@H]23)[C@@H]1OC(C)=O | inactive | inactive | – | –
CC(=O)O[C@@]1(C)C[C@@H](O)[C@]2(O)C=CO[C@@H](O[C@@H]3O[C@H](CO)[C@@H](O)[C@H](O)[C@H]3O)[C@@H]21 | inactive | inactive | – | –
C[C@@H](O)[C@H](N)C(=O)N1CCC[C@H]1C(=O)N1CCC[C@H]1C(=O)N[C@H](C(N)=O)[C@@H](C)O (H-TPPT-NH2) | – | – | 0.764% [at 9.23 µM] | -0.759% [at 9.23 µM]
Nc1ccn([C@@H]2C(F)=C(CO)[C@@H](O)[C@H]2O)c(=O)n1 | 0.372 µM (active) | 0.332 µM (active) | – | –
CC(=O)OC1C(O)C(C)=C(CCC(C)CC(=O)O)C2(C)CCCC(C)(C)C12 (stereo not drawn) | inactive | inactive | – | –
CC(C)=CC/C=C(/C)[C@H]1CC[C@]2(C)[C@@H]1[C@H](O)CC1[C@@]3(C)CC[C@H](O)C(C)(C)[C@@H]3[C@@H](O[C@@H]3O[C@H](CO)[C@@H](O)[C@H](O)[C@H]3O[C@@H]3O[C@@H](C)[C@H](O)[C@@H](O)[C@H]3O)C[C@]12C (stereo partly drawn) | inactive | inactive | – | –
CC(=O)O[C@H]1[C@H](Oc2ccccc2COC(=O)C2(O)C=CCCC2=O)O[C@H](CO)[C@@H](O)[C@@H]1O (stereo partly drawn) | 8.93 µM (active) | 7.09 µM (active) | – | –
NC(=O)[C@H]1CCCCc2c1[nH]c1ccc(Cl)cc21 | inactive | inactive | – | –
C=C(C)C1CC2(CO)C(=CC1=O)CCC(O)C2C (stereo not drawn) | inactive | inactive | – | –
C[C@@H](OC(=O)/C=C/c1ccc(O)cc1)C1=C[C@]2(C=C[C@@H]3C(C(=O)O)=CO[C@@H](O[C@@H]4O[C@H](CO[C@@H]5O[C@H](CO)[C@@H](O)[C@H](O)[C@H]5O)[C@@H](O)[C@H](O)[C@H]4O)[C@@H]32)OC1=O | inactive | inactive | – | –
CC(C)NC[C@H](O)COc1ccc(CCOCC2CC2)cc1 | inactive | inactive | – | –
CC(=O)Oc1cc2c(s1)CCN([C@H](C(=O)C1CC1)c1ccccc1F)C2 | inactive | inactive | – | –
O=C1Nc2ccc(O)cc2O[C@H]1O[C@@H]1O[C@H](CO)[C@@H](O)[C@H](O)[C@H]1O | inactive | inactive | – | –
C=C(C(=O)O)[C@@H]1CC=C2CCC[C@H](C)[C@@]2(C)C1 | inactive | inactive | – | –
N#CC1C(=O)Nc2scc(-c3ccc(-c4ccccc4O)cc3)c2C1=O (stereo not drawn) | inactive | inactive | – | –
C=C1CCC2C(C)(C(=O)O)CC(O)CC2(C)C1CC/C(C)=C/C(=O)O (stereo not drawn) | inactive | inactive | – | –
C=C[C@](C)(CC/C=C(\C)C(=O)O)O[C@@H]1OC[C@H](O)[C@H](O)[C@H]1O | inactive | inactive | – | –
CC(C)(O)c1ccc2c(c1)C(O)CC1C(C)(C(=O)O)CCCC21C (stereo not drawn) | inactive | inactive | – | –
